From PubChem BioAssay (Tox21)
Results filed as inconclusive are left out. The source made the active and inactive calls. Unless noted, the call rests on the fitted dose curve; in most records, active means well fitted curve in the direction sought with a large enough effect in the repeat runs; inconclusive means weak or mixed curves; inactive means no such curve, though single readings can be large; an effect the other way counts as inactive or inconclusive.

Legend:
[1] = qHTS assay to identify small molecule antagonists of the glucocorticoid receptor (GR) signaling pathway - cell viability counter screen (AID 720693); further: nearly all actives have a fitted effect of over 55% in size
[2] = qHTS assay for identifying genotoxic compounds that show differential cytotoxicity against isogenic chicken DT40 cell lines with known DNA damage response pathways - wild type cell line (AID 743012); further: nearly all actives have a fitted effect of over 60% in size; further: potency means the concentration at half of the fitted maximal effect
In short: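 CellTiter-Glo luminescence readout of viability in wild type DT40 cells after 40 h compound exposure at 37 C/5% CO2; 300 cells/well; reagent incubated 30 min at room temperature before reading.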

[3] = qHTS assay for identifying genotoxic compounds that show differential cytotoxicity against isogenic chicken DT40 cell lines with known DNA damage response pathways - Rev3 mutant cell line (AID 743014); further: nearly all actives have a fitted effect of over 55% in size; further: potency means the concentration at half of the fitted maximal effect
[4] = qHTS assay for identifying genotoxic compounds that show differential cytotoxicity against isogenic chicken DT40 cell lines with known DNA damage response pathways - Rad54/Ku70 mutant cell line (AID 743015); further: nearly all actives have a fitted effect of over 60% in size; further: potency means the concentration at half of the fitted maximal effect
[5] = qHTS assay to identify small molecule antagonists of the androgen receptor (AR) signaling pathway - cell viability counter screen (AID 743033; further: nearly all actives have a fitted effect of over 45% in size)
[6] = qHTS assay to identify small molecule antagonists of the androgen receptor (AR) signaling pathway using the MDA cell line - cell viability counter screen (AID 743041; further: nearly all actives have a fitted effect of over 45% in size; further: potency means the concentration at half of the fitted maximal effect)
In short: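 Cytotoxicity counter screen: MDA-kb2 AR-luc cells, compound + R1881, 16 h, 37C, 0% CO2; CellTiter-Fluor added at 15.5 h, fluorescence read after 30 min.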

[7] = qHTS assay to identify small molecule antagonists of the thyroid receptor (TR) signaling pathway - cell viability counter screen (AID 743064); further: nearly all actives have a fitted effect of over 50% in size; further: potency means the concentration at half of the fitted maximal effect
In short: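 Viability of T3-stimulated (1 nM final) GH3.TRE-Luc cells is measured by CellTiter-Fluor fluorescence after 23.5 h compound exposure at 37 °C plus 30 min reagent incubation.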

[8] = qHTS assay to identify small molecule antagonists of the thyroid receptor (TR) signaling pathway (AID 743065); further: nearly all actives have a fitted effect of over 55% in size; further: potency means the concentration at half of the fitted maximal effect
In short: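 GH3.TRE-Luc rat pituitary cells (two TREs driving luciferase) were dosed with compound, then stimulated with 1 nM T3 (final) for 23.5 h at 37 C. ONE-Glo luminescence was the read-out, with CellTiter-Fluor fluorescence as the cytotoxicity counter-screen.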

[9] = test system: thyroid hormone receptor (rat, GH3 cells); assay: qHTS assay to identify small molecule agonists of the thyroid receptor (TR) signaling pathway (AID 743066; calls by dose curve)
[10] = biological target: Estrogen receptor (Homo sapiens) (UniProt P03372); assay: qHTS assay to identify small molecule antagonists of the estrogen receptor alpha (ER-alpha) signaling pathway (AID 743069; active means well fitted curve in the direction sought with a large enough effect in the signal ratio in the repeat runs, not every such curve was filed as active; the % refers to the signal ratio)
In short: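 Beta-lactamase FRET fluorescence is read after 2 hr at room temperature with LiveBLAzer B/G substrate. Before that, ER-alpha-bla HEK293 cells sit 4 hr after plating, then receive compound plus 17beta-estradiol and incubate 18 hr at 37C.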

[11] = qHTS assay to identify small molecule antagonists of the estrogen receptor alpha (ER-alpha) signaling pathway - cell viability counter screen (AID 743074; calls by dose curve;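 further: HEK293 cells carrying ER-alpha-UAS-bla reporter stimulated with 17beta-estradiol; nearly all actives have a fitted effect of over 45% in size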)
[12] = biological target: Estrogen receptor (Homo sapiens) (UniProt P03372); assay: qHTS assay to identify small molecule agonists of the estrogen receptor alpha (ER-alpha) signaling pathway (AID 743075; calls by dose curve;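 further: HEK293 GripTite cells with ER-alpha and UAS-driven beta-lactamase reporter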)
[13] = biological target: Estrogen receptor (Homo sapiens) (UniProt P03372); assay: qHTS assay to identify small molecule agonists of the estrogen receptor alpha (ER-alpha) signaling pathway using the BG1 cell line (AID 743079); further: nearly all actives have a fitted effect of over 20% in size
[14] = qHTS assay to identify small molecule antagonists of the estrogen receptor alpha (ER-alpha) signaling pathway using the BG1 cell line - cell viability counter screen (AID 743081);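 further: compound given together with 17beta-estradiol as the ER stimulus; series mostly up to about 70 µM; nearly all actives have a fitted effect of over 45% in size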
Aromatase (Homo sapiens) = Aromatase (Homo sapiens) (UniProt P11511); assay: qHTS assay to identify aromatase inhibitors (AID 743083); further: nearly all actives have a fitted effect of over 55% in size; further: potency means the concentration at half of the fitted maximal effect
[15] = qHTS assay to identify aromatase inhibitors - cell viability counter screen (AID 743084)
[16] = qHTS assay to identify small molecule antagonists of the estrogen receptor alpha (ER-alpha) signaling pathway using the BG1 cell line (AID 743080; calls by dose curve; further: series mostly up to about 70 µM; nearly all actives have a fitted effect of over 25% in size)
In short: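 Antagonist mode: compounds in DMSO were pinned onto BG1-Luc-4E2 cells alongside 17beta-estradiol agonist, incubated 21.5 h, and ERE-driven luciferase measured with ONE-Glo. Cytotoxicity was multiplexed using CellTiter-Fluor fluorescence.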

[17] = biological target: Androgen receptor (Homo sapiens) (UniProt P10275); assay: qHTS assay to identify small molecule agonists of the androgen receptor (AR) signaling pathway (AID 743036; active means well fitted activation curve with a large enough effect in the signal ratio in the repeat runs, with a control signal flat, not every such curve was filed as active; the % refers to the signal ratio)
In short: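 Screening used 2,000 AR-bla HEK293 cells per well, treated 16 h at 37C with test compounds in DMSO alongside positive and DMSO-only controls; beta-lactamase activity was then read by LiveBLAzer B/G FRET fluorescence after 2 h at room temperature.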

Measured: Potency

Estrogen receptor (Homo sapiens), sequence (P03372 whole entry, looked up): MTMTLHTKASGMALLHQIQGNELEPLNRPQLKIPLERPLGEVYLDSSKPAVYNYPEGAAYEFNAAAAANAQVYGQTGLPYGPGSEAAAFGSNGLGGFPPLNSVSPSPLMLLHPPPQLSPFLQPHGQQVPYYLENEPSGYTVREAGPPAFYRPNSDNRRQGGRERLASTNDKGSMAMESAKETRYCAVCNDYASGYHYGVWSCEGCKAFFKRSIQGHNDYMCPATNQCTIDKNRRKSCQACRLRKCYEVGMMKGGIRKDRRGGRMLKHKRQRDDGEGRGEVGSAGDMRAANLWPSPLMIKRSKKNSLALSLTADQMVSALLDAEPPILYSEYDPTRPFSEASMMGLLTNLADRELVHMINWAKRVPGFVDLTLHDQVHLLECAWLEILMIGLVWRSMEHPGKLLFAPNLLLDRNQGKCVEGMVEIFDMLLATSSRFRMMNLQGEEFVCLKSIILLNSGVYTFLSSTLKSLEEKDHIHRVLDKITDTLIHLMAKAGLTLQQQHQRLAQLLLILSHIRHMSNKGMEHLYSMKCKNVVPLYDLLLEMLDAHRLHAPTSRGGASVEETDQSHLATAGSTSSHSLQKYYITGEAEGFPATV
Aromatase (Homo sapiens), sequence (P11511 whole entry, looked up): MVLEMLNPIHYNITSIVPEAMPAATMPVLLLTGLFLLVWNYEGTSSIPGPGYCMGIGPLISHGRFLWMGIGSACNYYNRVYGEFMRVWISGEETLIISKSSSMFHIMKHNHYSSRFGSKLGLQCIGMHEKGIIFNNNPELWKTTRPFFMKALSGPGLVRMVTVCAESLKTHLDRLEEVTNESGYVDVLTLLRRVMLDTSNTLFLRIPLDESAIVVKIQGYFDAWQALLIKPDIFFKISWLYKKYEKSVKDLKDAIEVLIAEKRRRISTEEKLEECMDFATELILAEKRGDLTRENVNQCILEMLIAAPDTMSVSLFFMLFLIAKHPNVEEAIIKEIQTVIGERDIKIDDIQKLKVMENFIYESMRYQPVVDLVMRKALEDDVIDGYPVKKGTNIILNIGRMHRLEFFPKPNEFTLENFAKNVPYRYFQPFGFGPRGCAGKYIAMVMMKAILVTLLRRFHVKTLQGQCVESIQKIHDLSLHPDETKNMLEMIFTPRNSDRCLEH
Androgen receptor (Homo sapiens), sequence (P10275 whole entry, looked up): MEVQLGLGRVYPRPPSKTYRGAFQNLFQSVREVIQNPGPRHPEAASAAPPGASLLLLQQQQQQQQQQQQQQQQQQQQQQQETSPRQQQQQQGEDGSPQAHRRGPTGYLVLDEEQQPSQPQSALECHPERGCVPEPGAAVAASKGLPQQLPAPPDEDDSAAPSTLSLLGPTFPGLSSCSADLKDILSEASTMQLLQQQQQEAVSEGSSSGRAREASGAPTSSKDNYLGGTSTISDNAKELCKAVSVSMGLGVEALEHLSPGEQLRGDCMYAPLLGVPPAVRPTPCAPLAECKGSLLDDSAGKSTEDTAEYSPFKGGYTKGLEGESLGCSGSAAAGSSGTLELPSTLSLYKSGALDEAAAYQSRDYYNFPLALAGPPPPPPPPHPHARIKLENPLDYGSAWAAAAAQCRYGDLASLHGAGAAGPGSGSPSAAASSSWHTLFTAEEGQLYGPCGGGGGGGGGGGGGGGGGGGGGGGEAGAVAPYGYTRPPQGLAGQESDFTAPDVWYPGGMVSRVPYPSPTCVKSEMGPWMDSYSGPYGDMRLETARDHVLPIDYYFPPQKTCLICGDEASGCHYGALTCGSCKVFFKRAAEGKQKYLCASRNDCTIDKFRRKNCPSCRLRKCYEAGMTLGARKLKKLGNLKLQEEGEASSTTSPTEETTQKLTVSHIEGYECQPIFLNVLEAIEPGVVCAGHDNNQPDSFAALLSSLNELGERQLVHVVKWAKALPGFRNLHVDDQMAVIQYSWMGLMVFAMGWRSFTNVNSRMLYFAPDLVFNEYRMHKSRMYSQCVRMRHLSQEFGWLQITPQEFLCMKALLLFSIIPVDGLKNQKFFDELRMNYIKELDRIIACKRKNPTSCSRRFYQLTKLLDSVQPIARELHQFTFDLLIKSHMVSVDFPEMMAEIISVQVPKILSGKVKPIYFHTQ

CS(=O)(=O)c1ccc([C@@H](O)[C@@H](CF)NC(=O)C(Cl)Cl)cc1
active: [2] 4.03 µM | [3] 6.39 µM | [4] 7.17 µM
not listed: [16] | [17]
inactive: all other assays above

CCN(O)CC
not listed: [10] | [12] | [13] | [16] | [17]
inactive: all other assays above

CC(C)=CCCC(C)CCOC=O (stereo not drawn)
active: [2] 48.6 µM | [3] 27.3 µM | [4] 27.3 µM
inactive: [1] | [5] | [6] | [7] | [8] | [11] | [14] | [15]

CCCCNC(=S)NCCCC
active: [2] 48.6 µM | [3] 34.4 µM | [4] 24.3 µM
not listed: [5] | [17]
inactive: all other assays above

CC(C)C(=O)OCC(C)(C)C(O)C(C)C (stereo not drawn)
not listed: [7] | [15] | [17]
inactive: all other assays above

CCC(=O)c1ccc2c(c1)N(CCCN(C)C)c1ccccc1S2
active: [2] 4.73 µM | [3] 8.41 µM | [4] 7.5 µM | [7] 7.5 µM | [8] 7.5 µM
inactive: [1] | [17] | [11]

COc1ccccc1N1CCN(CCCNc2cc(=O)n(C)c(=O)n2C)CC1
not listed: [8] | [9] | [17]
inactive: all other assays above

CCCCNc1ccc(C(=O)OCCN(CC)CC)cc1
active: [2] 2.37 µM | [3] 1.68 µM | [4] 2.37 µM
not listed: [7] | [8] | [11] | [14] | [17]
inactive: all other assays above

O=C(O[C@@H](C(=O)O)[C@@H](OC(=O)c1ccccc1)C(=O)O)c1ccccc1
not listed: [8] | [9] | [17]
inactive: all other assays above

CC[C@H]1CC[C@H](NCc2cc3c(cc2OC)[C@H]2C[C@H]2C(=O)N3C)[C@H](c2ccccc2)N1
active: [2] 6.86 µM | [3] 4.86 µM | [4] 4.86 µM | [6] 68.6 µM | [7] 24.3 µM | [8] 19.3 µM | Aromatase (Homo sapiens) 68.6 µM
inactive: [1] | [5] | [10] | [11] | [12]

O=C1CCC(C2CCCCC2)CC1
not listed: [8] | [10] | [11] | [12] | [13] | [16] | [17]
inactive: all other assays above

O=C(O)CN(CCN(CC(=O)O)CC(=O)O)CCN(CC(=O)O)CC(=O)O
inactive: [1] | [5] | [6] | [9] | [11] | [14] | Aromatase (Homo sapiens) | [15]
active: [2] 18.8 µM | [3] 26.6 µM | [4] 18.8 µM | [7] 26.6 µM

CCCCC(CC)COC(=O)COc1cc(Cl)c(Cl)cc1Cl (stereo not drawn)
not listed: [7] | [17]
inactive: all other assays above
